Reference: PubChem BioAssay AID624049 (National Center for Advancing Translational Sciences (NCATS), 2012)
Activity calls are given as the source filed them. Where a call stands in place of a potency, no number is given. Calls follow the shape of the dose curve; as a rule, active = well fitted inhibition curve with a large enough effect; inactive = no such curve, though single readings can be large or run the other way.

Molecular target: Dual specificity protein kinase CLK3 (Homo sapiens) (UniProt P49761)
Test: Reaction Biology data for inhibitors of CLK3: Probe SAR
Conditions: Reaction Biology CLK3 kinase assay, 10 uM ATP; series mostly up to 10 µM
From the text: Alternative splicing of pre-mRNAs plays a major role in the regulation of eukaryotic gene expression. Alternative splicing is now thought to be one of the primary reasons for the complexity of higher organisms leading to an average of three protein isoforms per gene. Aberrant splicing can lead to a number of diseases and is known to play a role in rare genetic diseases such as progeria syndrome. Hutchinson-Gilford Progeria Syndrome (HGPS) is a pediatric premature aging disease caused by a spontaneous mutation in the lamin A/C (LMNA) gene due to a single point mutation in the lamin A gene effecting 1 in 4 million people. To identify both specific splicing modulators of the lamin A gene as well as general splicing modulators, a cell-based HTS assay was developed using a minigene reporter system (AIDs, 1459 & 1487). […] This AID summarizes the characterization of lead compounds in Clk3. NIH Molecular Libraries Probe Production Centers Network [MLPCN] NIH Chemical Genomics Center [NCGC] MLPCN Grant: MH084827 Assay Submitter (PI): Tom Misteli
Compound IC50s were determined at Reaction Biology (http://www.reactionbiology.com) with ten concentration points starting at 10 uM in the assay using a 3-fold dilution series. The control compound staurosporine was also tested in the 10-dose IC50 mode with the same 3-fold serial dilution, again starting at 10 uM. All kinase reactions were performed using 10 uM ATP in the assay. 100% activity was taken from kinase reactions with DMSO alone (the vehicle used for compound stock solutions).

Chain of Dual specificity protein kinase CLK3 (Homo sapiens) (P49761 whole entry, looked up): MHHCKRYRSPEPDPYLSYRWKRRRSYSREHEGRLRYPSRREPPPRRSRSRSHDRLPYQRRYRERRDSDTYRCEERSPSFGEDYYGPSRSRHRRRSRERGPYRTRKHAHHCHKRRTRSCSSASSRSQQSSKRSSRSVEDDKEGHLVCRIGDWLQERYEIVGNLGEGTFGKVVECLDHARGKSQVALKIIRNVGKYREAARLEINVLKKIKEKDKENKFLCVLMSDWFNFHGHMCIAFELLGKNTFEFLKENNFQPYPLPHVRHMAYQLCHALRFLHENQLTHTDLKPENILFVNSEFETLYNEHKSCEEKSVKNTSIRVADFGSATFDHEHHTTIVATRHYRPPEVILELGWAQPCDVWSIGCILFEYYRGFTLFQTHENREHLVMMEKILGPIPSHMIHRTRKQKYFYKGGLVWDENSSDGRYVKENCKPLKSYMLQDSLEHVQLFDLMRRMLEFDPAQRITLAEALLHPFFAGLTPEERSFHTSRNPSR

Structure (SMILES) | Potency
Clc1ccc(CNc2nccc(-c3ccc4cn[nH]c4c3)n2)cc1Cl | inactive
COc1ccc(-c2ccnc(NCc3ccc(Cl)cc3)n2)cc1 | inactive
COc1cccc(-c2ccnc(NCc3ccc(Cl)cc3)n2)c1 | inactive
c1cc(-c2ccc3c(c2)OCO3)nc(Nc2ccc3c(c2)OCO3)n1 | inactive
Brc1cc(Br)cc(CNc2nccc(-c3ccc4c(c3)OCO4)n2)c1 | inactive
Clc1ccc(Nc2nccc(-c3ccc4c(c3)OCO4)n2)cc1 | inactive
FC(F)(F)c1cc(Br)cc(Nc2nccc(-c3ccc4c(c3)OCO4)n2)c1 | inactive
Cc1c(-c2ccnc(NCc3cccnc3)n2)sc(=O)n1C | inactive
COc1ccc(-c2ccnc(NCc3ccc(Cl)c(Cl)c3)n2)cc1 | inactive
Cc1nc(CN(C)c2ncnc3ccc(-c4ccc5[nH]ncc5c4)cc23)cs1 | 792 nM (active)
COc1cccc(-c2ccnc(NCc3ccc(Cl)c(Cl)c3)n2)c1 | inactive
Clc1ccc(CNc2ccnc(-c3ccc4c(c3)OCO4)n2)cc1Cl | inactive
Clc1ccc(CNc2nccc(-c3ccc4c(c3)OCCO4)n2)cc1Cl | inactive
c1cncc(CNc2ccnc(-c3ccc4[nH]ncc4c3)n2)c1 | inactive
Clc1ccc(CNc2nccc(-c3ccc4c(c3)OCO4)n2)cc1Cl | 3630 nM (active)
c1cncc(CNc2ccnc(-c3ccc4cn[nH]c4c3)n2)c1 | inactive
O=[N+]([O-])c1cc(Nc2nccc(-c3ccc4c(c3)OCO4)n2)cc(C(F)(F)F)c1 | inactive

Structure (SMILES) | Potency
Clc1ccc(CNc2ncncc2-c2ccc3c(c2)OCO3)cc1Cl | inactive
Clc1ccc(CNc2ccnc(-c3ccc4[nH]ncc4c3)n2)cc1Cl | inactive
Brc1ccc(CNc2nccc(-c3ccc4c(c3)OCO4)n2)cc1Br | 3230 nM (active)
c1cncc(CNc2nccc(-c3ccc4[nH]ncc4c3)n2)c1 | 2660 nM (active)
c1cncc(CNc2ncncc2-c2ccc3c(c2)OCO3)c1 | inactive
COc1ccc(-c2ccnc(NCc3ccc(Cl)c(Cl)c3)n2)cc1OC | inactive
c1nc(NCC2CCCO2)c2cc(-c3ccc4c(c3)OCO4)ccc2n1 (stereo not drawn) | 836 nM (active)
FC(F)(F)c1cccc(Nc2nccc(-c3ccc4c(c3)OCO4)n2)c1 | inactive
Clc1cc(Cl)cc(CNc2ncncc2-c2ccc3c(c2)OCO3)c1 | inactive
Cc1nc(CNc2ncnc3ccc(-c4ccc5c(c4)OCO5)cc23)cs1 | 1260 nM (active)
Clc1ccc(CNc2ncncc2-c2ccc3c(c2)OCO3)cc1 | inactive
Cc1c(-c2ccnc(NCc3ccc(Cl)cc3)n2)sc(=O)n1C | inactive
Clc1cc(Cl)cc(CNc2nccc(-c3ccc4c(c3)OCO4)n2)c1 | inactive
c1cncc(CNc2nccc(-c3ccc4c(c3)OCO4)n2)c1 | 1470 nM (active)
Clc1ccc(CNc2nccc(-c3ccc4[nH]ncc4c3)n2)cc1Cl | 2930 nM (active)
Cc1nc(CN(C)c2ncnc3ccc(-c4ccc5c(c4)OCO5)cc23)cs1 | 403 nM (active)
